Inconclusive results are not listed. Activity calls are given as the source filed them. Calls come from the whole dose curve; as a rule, active = well fitted inhibition curve with a large enough effect; inconclusive = small, poorly fitted or top-dose-only effect; inactive = no such curve, though single readings can be large or run the other way.
The compounds below were run against Cytochrome P450 3A4 (Homo sapiens) (UniProt P08684) (assay: qHTS Assay for Inhibitors and Substrates of Cytochrome P450 3A4 (AID 884; note: nearly all actives have a fitted effect of over 50% in size)). Conditions: recombinant CYP3A4, Luciferin-PPXE luminescence; series mostly up to 57.1 µM.
Experimental: NIH Molecular Libraries Screening Centers Network [MLSCN]
NIH Chemical Genomics Center [NCGC]
The P450 gene superfamily is involved in the metabolism and clearance of xenobiotics. This assay used human CYP3A4 to measure the dealkylation of luciferin-6' phenylpiperazinylyl (Luciferin-PPXE; […]) to luciferin. The luciferin is then measured by luminescence after the addition of a luciferase detection reagent. Luciferin-PPXE concentration in the assay was equal to its KM for CYP3A4. Inhibitors and some substrates limit the production of luciferin, and decrease measured luminescence.
NCGC Assay Protocol Summary:
Two uL of enzyme and substrate mix (final concentrations: 20nM CYP3A4, 25uM Luciferin-PPXE, 200mM KPO4) were dispensed into a white, solid bottom 1536-well microtiter plate. 23nL of compound was transferred by a pin tool. The plate was incubated at RT for 10 min. Two uL of an NADPH regeneration solution (Promega supplied reagent) was dispensed and the reaction was allowed to continue for 60 min at RT. Then the reaction was stopped by reconstituted luciferin detection buffer. After another 20 min of incubation the plate was read on the ViewLux (Perkin Elmer) at 60 sec exposure and 2x2 binning. This protocol was carried out with Promega-Glo reagents and further information can be found at http://www.promega.com/tbs/tb325/tb325.pdf. Data were normalized to the to AC100 inhibition (57 uM ketoconazole).
Keywords: P450, CYP3A4, Luciferase, MLSMR, MLSCN, NIH Roadmap, qHTS, NCGC
Potency is the fitted concentration of half-maximal effect.

Sequence of Cytochrome P450 3A4 (Homo sapiens) (P08684 whole entry, looked up): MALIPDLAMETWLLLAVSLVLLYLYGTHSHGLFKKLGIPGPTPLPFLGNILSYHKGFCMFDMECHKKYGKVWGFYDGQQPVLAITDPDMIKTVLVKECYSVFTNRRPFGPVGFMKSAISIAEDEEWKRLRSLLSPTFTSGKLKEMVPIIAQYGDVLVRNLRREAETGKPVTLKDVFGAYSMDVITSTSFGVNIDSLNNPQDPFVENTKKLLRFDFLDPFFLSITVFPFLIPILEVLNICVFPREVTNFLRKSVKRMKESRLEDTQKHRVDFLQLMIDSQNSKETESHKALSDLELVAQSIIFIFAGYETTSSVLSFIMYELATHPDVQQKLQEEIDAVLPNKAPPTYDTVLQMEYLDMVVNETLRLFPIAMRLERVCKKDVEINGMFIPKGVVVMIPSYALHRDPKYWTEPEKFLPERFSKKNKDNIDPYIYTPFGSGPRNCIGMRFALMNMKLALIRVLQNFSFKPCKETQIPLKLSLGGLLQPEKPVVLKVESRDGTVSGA

SMILES	Potency
O=c1c(CCc2ccccc2)nc2cncnc2n1Cc1ccc(F)cc1	3.16 µM (active)
Cn1c(=O)c(-c2ccc(Cl)cc2)nc2cnc(N3CCOCC3)nc21	inactive
COc1ccc(CNc2cc(-c3ccccc3Cl)ncn2)c(OC)c1	6.31 µM (active)
Cc1nc(NCc2ccccc2)c2nc(-c3ccccc3)n(CCCN3CCOCC3)c2n1	3.98 µM (active)
COc1ccc(CNc2ncncc2-c2cccnc2)c(OC)c1	0.501 µM (active)
O=C(c1cc(C(F)(F)F)cc(C(F)(F)F)c1)N1CCC2(CCN(Cc3nccs3)CC2)CC1	inactive
c1ccc(Nc2cc(-c3ccoc3)ncn2)cc1	inactive
COC(=O)N1CCC2(CC1)CN(C(c1ccccc1)c1ccccc1)C2	inactive
O=C(c1ccncc1)N1CCC2(CC1)CN(c1cccc(-c3ccccc3)c1)C2	7.94 µM (active)
COC(=O)N1CCC2(CCN(Cc3nccs3)CC2)CC1	inactive
CCCn1c(C)nc2c(NCCCN(CC)CC)nc(C)nc21	inactive
Cc1cccc(CNc2nc(-c3ccc4c(c3)OCO4)nc3ccccc23)c1	0.398 µM (active)
COC(=O)N1CCC[C@@]2(CCN(c3ccncc3)C2)C1	3.98 µM (active)
CCN(CC)CCCC(C)n1c(-c2ccccc2)nc2c(NCc3ccccc3)nc(C)nc21 (stereo not given)	5.01 µM (active)
O=C(Oc1ccccc1)N1CCC2(CC1)CN(c1ccccc1)C2	inactive
CCCn1c(C)nc2c(NCCN3CCCCC3)nc(C)nc21	inactive
Cc1noc(C)c1-c1cncnc1NCCN1CCOCC1	6.31 µM (active)
O=c1c(-c2ccc(Cl)cc2)nc2cnc(N3CCNCC3)nc2n1Cc1cccs1	5.01 µM (active)
CCCn1c(C)nc2c(N3CCN(C)CC3)nc(C)nc21	inactive
CCN(CC)CCCn1c(-c2ccccc2)nc2c(NCCOC)nc(C)nc21	inactive

SMILES	Potency
CCCCNc1nc(C)nc2c1nc(-c1ccccc1)n2CCN1CCCC1	12.6 µM (active)
CCCn1c(C)nc2c(NCCN(C(C)C)C(C)C)nc(C)nc21	inactive
COc1ccccc1-c1cc(NCc2cccc(C)c2)ncn1	6.31 µM (active)
CN1CCN(c2ncc3nc(-c4ccc(F)cc4)c(=O)n(Cc4cccs4)c3n2)CC1	inactive
O=C(Oc1ccccc1)N1CCC2(CC1)CCN(c1ncccn1)CC2	inactive
CCCn1c(-c2ccc(F)cc2)nc2c(NCCN(C)C)nc(C)nc21	inactive
CCCn1c(C)nc2c(NCCCCN(C)C)nc(C)nc21	inactive
O=C(c1cc(C(F)(F)F)cc(C(F)(F)F)c1)N1CCC[C@@]2(CCN(Cc3nccs3)C2)C1	3.16 µM (active)
c1csc(CNc2ccnc(-c3ccoc3)n2)c1	7.94 µM (active)
CCN(CC)CCCCn1c(-c2ccccc2)nc2c(N(CCOC)CCOC)nc(C)nc21	12.6 µM (active)
COc1ccccc1-c1ccc2ncnc(N3CCN(C)CC3)c2c1	3.16 µM (active)
CCN(CC)CCCn1c(-c2ccccc2)nc2c(N3CCOCC3)nc(C)nc21	inactive
O=C(c1cccc(F)c1)N1CCC[C@@]2(CCN(c3ccncc3)C2)C1	0.316 µM (active)
c1cncc(CNc2ncnc3ccc(-c4ccoc4)cc23)c1	1.58 µM (active)
CCCCNc1nc(C)nc2c1nc(-c1ccccc1)n2CC(C)(C)CN(C)C	10 µM (active)
Cc1noc(C)c1C(=O)N1CCC[C@@]2(CCN(c3ccccc3)C2)C1	5.01 µM (active)
COc1cccc(Nc2ncc3nc(C)c(=O)n(Cc4cccs4)c3n2)c1	3.98 µM (active)
CCCn1c(C)nc2c(N(CCN(CC)CC)CCN(CC)CC)nc(C)nc21	inactive
COCCNc1nc(C)nc2c1nc(-c1ccccc1)n2CCN(C)C	inactive
c1cncc(-c2cncnc2-n2ccnc2)c1	7.94 µM (active)
